# Compounds with a hit are over-represented: about 4.2% of the library has one in this group of screens.
# TIM10 inh = growth inhibitors of TIM10 yeast strain. S. cerevisiae TIM10 strain growth, BacTiter-Glo luminescence, 24 h. inhibition, % at 10 µM. 330,000 compounds, 1.4% hits. AID 463195;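 active means inhibition of 40% or more at the single tested concentration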;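 further: wild-type TIM10 isogenic control strain grown at permissive 25 °C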
# NALP1 inh = NALP1 inhibition; S. cerevisiae NALP1/ASC/caspase-1 growth, X-gal OD620, 72 h; inhibition, % at 10 µM; 280,000 compounds, 0.61% hits; in the data active means inhibition mostly above about 24%, no sharp cut-off; inactive means mostly below about 32%
# tim23-1 inh = tim23-1 yeast growth inhibition. 330,000 compounds, 1.3% hits. S. cerevisiae tim23-1 growth, BacTiter-Glo luminescence, 24 h. inhibition, % at 20 µM;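 active means growth inhibition of the mutant yeast at or above 50%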;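 further: temperature-sensitive mutant grown at 25 °C; plate controls were DMSO-treated mutant yeast for no effect and medium wells lacking yeast for full effect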
# NLRP3 yeast inh = blocks the NALP3 inflammasome reconstituted in yeast | Yeast reconstituted NLRP3/ASC/caspase-1, beta-gal luminescence, 24 h | inhibition, % at 10 µM | 330,000 compounds, 0.39% hits;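 active means inhibition of 50% or more; inactive means inhibition below 50%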;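 further: plate controls were induced DMSO wells for no effect and uninduced yeast grown without galactose for full effect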
# tim10-1 inh = tim10-1 yeast growth inhibition. S. cerevisiae tim10-1 ts strain growth, BacTiter-Glo, 24 h. inhibition, % at 20 µM. 330,000 compounds, 2.2% hits. AID 463190;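 active means inhibition of at least 40%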;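 further: mutant grown at 25 °C; 0% = DMSO wells with yeast and 100% = wells holding no yeast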
# PfHsp90 yeast 2 = inhibits growth of yeast expressing Plasmodium falciparum Hsp90 | S. cerevisiae expressing PfHsp90, BacTiter-Glo ATP, 48 h; yeast lacking PDR1 and PDR3 efflux regulators | 310,000 compounds, 0.32% hits | AID 504621 | inhibition, % at 9.4 µM;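 active means every replicate shows inhibition above about 80%, whatever the replicate mean, limit read from the data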;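 further: 0% = DMSO neutral controls and 100% = 20 µM radicicol positive controls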
# tim10-1 conf = tim10-1 yeast growth inhibition, confirmed; shares compounds with tim10-1 inh; S. cerevisiae tim10-1 ts strain growth, BacTiter-Glo, 24 h; inhibition, % at 20 µM; 7,400 compounds, 56% hits; AID 463213;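 active means inhibition of yeast growth at or above a set limit in either of two repeat tests at 20 µM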;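 further: tim10-1 mutant grown at permissive 25 °C to find synthetic lethal compounds; 0% = DMSO yeast wells and 100% = medium wells without yeast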
# * hit, by the source's call; nt = no result shown.
SMILES,TIM10 inh,NALP1 inh,tim23-1 inh,NLRP3 yeast inh,tim10-1 inh,PfHsp90 yeast 2,tim10-1 conf
Cn1c(N)c(C(=O)COC(=O)CCCOc2ccc(Cl)cc2Cl)c(=O)n(C)c1=O,20,7,20,14,42*,13,41*
CC(C)(C)NC(=S)NCC1CC1,10,5,-3,8,5,3,nt
COc1cc(S(=O)(=O)N2CCN(c3ccccc3F)CC2)ccc1Cl,11,8,17,6,43*,20,30
Cc1ccc(C(=O)N2CCN(c3ccccn3)CC2)cc1Cl,-7,32,21,21,39,-13,nt
CCOC(=O)N1CCN(C2=C(NS(=O)(=O)c3ccccc3)C(=O)c3ccccc3C2=O)CC1,25,-1,34,15,55*,-24,15
O=[N+]([O-])c1cc(Cl)ccc1N1CCN(c2ccccc2O)CC1,40,-3,37,6,59*,-5,53*
CC(=O)Nc1ccc(S(=O)(=O)Nc2nc3ccc(C)cc3s2)cc1,8,14,-2,-5,-4,-13,nt
CCOc1ccc(C2=NNC(c3cccs3)=Nc3ccc(OC)cc32)cc1OCC,33,21,0,3,12,-29,nt
CCn1nc(C)cc1-c1nnc(SCC(=O)Nc2ccccc2)n1CCCOC,-2,nt,-13,-7,3,0,nt
COc1ccccc1/C=C\C(=O)NCC(=O)N/N=C/c1cccc(OC)c1O,14,1,10,0,51*,-8,-4
COc1ccc(-c2noc(C3CCCN(C(=O)CCc4ccccc4)C3)n2)cc1 (centres undefined),37,30,48,-33,42*,nt,33*
O=C(NC12CC3CC(CC(C3)C1)C2)c1ccc(Br)o1,35,-2,25,-3,24,13,nt
Cc1sc2nc(CN3CCOCC3)nc(Oc3ccc(NC(=O)c4ccco4)cc3)c2c1C,18,-13,33,16,48*,-16,23
CCOC(=O)C1CCN(C(=O)c2ccc(OC)cc2OC)CC1,-3,18,-2,4,-8,10,nt
CCOC1(OCC)C(c2ccc(Cl)cc2)C(C#N)(C#N)C1(OCC)OCC (centres undefined),7,nt,30,-3,47*,-3,26
C=CCNC(=S)N/N=C/c1ccc(-c2cc(Cl)ccc2Cl)o1,-6,4,-23,8,6,-8,nt
O=C(NC1CCCC1)C1CC(O)CN1C(=O)Nc1ccccc1 (centres undefined),-12,30,-2,-2,0,4,nt
CN(C)CCCN(C(=O)c1cc2cc([N+](=O)[O-])ccc2s1)c1nc2cc3c(cc2s1)OCCO3,30,nt,9,17,79*,22,27*
CC(OC(=O)c1ccc([N+](=O)[O-])s1)C(=O)NC1CCCCC1C (centres undefined),39,nt,19,9,47*,nt,39*
CCSC(C)CC1CC(=O)CC(=O)C1 (centres undefined),2,10,1,15,-4,15,nt
CC(C)(C)c1csc(NC(=O)c2c(F)c(F)c(F)c(F)c2F)n1,16,nt,43,21,41*,8,24
Cn1cc(C(C[N+](=O)[O-])c2ccccc2)c2ccccc21 (centres undefined),21,5,44,-38,40*,-16,49*
N/C(=N\OC(=O)/C=C/c1ccccc1)c1ccncc1,13,-2,7,2,12,-6,nt
CC(=O)c1cccc(NC(=O)C(C)N2CCc3ccccc3C2)c1 (centres undefined),-6,nt,12,-6,1,-10,nt
CCOc1cc(/C=N/NC(=O)CN2CCOCC2)ccc1OCc1ccc(Cl)cc1,18,36,16,25,42*,-19,10
SMILES,TIM10 inh,NALP1 inh,tim23-1 inh,NLRP3 yeast inh,tim10-1 inh,PfHsp90 yeast 2,tim10-1 conf
O=C(ON=C1CCN(S(=O)(=O)c2ccccc2)CC1)c1ccc(F)cc1,37,1,46,-2,52*,nt,54*
CC(C)(C)Nc1nc(Cl)nc(NC(C)(C)C)n1,14,-2,24,-22,44*,3,20
OCCN1CCN(CC/C=C2/c3ccccc3Sc3ccc(C(F)(F)F)cc32)CC1,18,nt,13,15,51*,-9,24
Cc1sc2ncnc(N3CCCCC3C)c2c1C (centres undefined),6,-1,28,23,42*,1,22
CCOC(=O)CN1C(c2ccc(O)cc2)Nc2ccc(Br)cc2C1c1ccccc1 (centres undefined),32,24,44,1,46*,-11,18
Cc1ccc(NC(=O)CSc2nc(N)cc(=O)[nH]2)cc1S(=O)(=O)N1CCCCC1,2,nt,-3,18,6,-13,nt
O=C(Nc1cccc2ccccc12)N1N=CCC1c1ccccc1 (centres undefined),23,nt,42,9,44*,nt,29
O=C(Nc1c2c(nn1-c1ccc(Cl)cc1)CS(=O)(=O)C2)c1ccccc1,4,20,10,6,6,-12,nt
Cc1[nH]n(-c2ccc(C(=O)O)cc2)c(=O)c1CCO,nt,15,nt,nt,nt,-36,nt
O=C(/C=C/c1ccc(O)cc1)c1ccc(O)cc1O,30,19,32,6,33,2,nt
CCCN1CCN(CC(=O)Nc2nnc(CC)s2)CC1,3,3,-6,11,-7,-32,nt
CCOC(=O)Cc1csc(N/N=C/c2ccccc2)n1,25,22,36,3,41*,-37,20
COc1ccc([C@H]2[C@H]3C=CC[C@@H](C)[C@@H]3C(=O)N2Cc2ccccc2)cc1Cl,31,14,38,12,42*,-17,30
COc1cc(C2C(c3ccccc3)C(c3cc(OC)cc(=O)o3)C2c2ccccc2)oc(=O)c1 (centres undefined),nt,nt,nt,nt,nt,-32,nt
Cc1ccc(S(=O)(=O)/N=C(/NC(=S)Nc2cccc(C)c2)c2ccccc2)cc1,18,-2,14,14,38,-8,nt
O=C(/C=C/c1ccccc1[N+](=O)[O-])NCCN1C(=O)S/C(=C\c2ccc(F)cc2)C1=O,10,13,14,1,9,nt,nt
CCOc1cc(C2C(C#N)=C(N)OC(C)=C2C(C)=O)c(Br)c(Br)c1OC(C)C (centres undefined),5,-16,45,21,46*,nt,27
COc1ccccc1N1C(=O)CC(Sc2n[nH]c(-c3cccc(C)c3)n2)C1=O (centres undefined),9,73*,46,7,47*,-7,36*
CCOC(=O)c1ccc2[nH]c(C)c(C)c2c1,15,nt,25,21,13,5,nt
Cc1nn(CC(=O)N2CCCCCC2)c(=O)c2cc3occc3n12,-12,18,11,11,13,1,nt

# High-throughput results (PubChem BioAssay)
